Results reported in PubChem BioAssay (NCI).
About 83,000 compounds went through this panel and 20% of them were active in at least one assay; those are over-represented in the sample as a whole.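 Single-dose data. Exposure time 48 hours. Values below 10 considered active.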 A number with no mark means an inactive call. The source made the active and inactive calls.

System: CAKI-1 renal
Assay: NCI-60 one-dose screen, 48 h (100 = growth as untreated, 0 = no growth, -100 = all killed)
Conditions: 10 µM unless noted
Procedure: Growth inhibition of the CAKI-1 human tumor cell line is measured as a screen for anti-cancer activity. Cells are grown in 96 well plates and exposed to the test compound for 48 hours. Compounds are tested at a single concentration, which is 10^-5 M for most compounds. The reported endpoint is percent growth (GI% or GIPRCNT), where numbers from 0 - 100% represent growth inhibition, and numbers from -100% - 0 represent cell death. For example, a value of 40 represents 60% growth inhibition. A value of 0 means no net growth occurred over the course of the experiment. A value of -40 indicates 40% of cells at the beginning of the experiment died by the end of the experiment. A value of -100 means all cells are dead at the end of the experiment.
NCI-60 Human Tumor Cell Lines Screen was performed using the standard one-dose NCI protocol, which is described in more detail at https://dtp.cancer.gov/discovery_development/nci-60/default.htm.
Compounds with GIPRCNT values below 10 were considered active. Activity score was based on GIPRCNT using the following formula: […]
Score is 0 for GIPRCNT values of 100 or above, 50 for GIPRCNT values of 0, and 100 for GIPRCNT values of -100.

Structure (SMILES) | growth
Cc1ccc(-n2nc3c(c(C#N)c2=O)CC(c2ccccc2[N+](=O)[O-])C([N+](=O)[O-])=C3O)cc1 (stereo not given) | 77.4%
CC(Sc1nc2sc3c(c2c(=O)n1-c1ccc(Cl)cc1)CCCC3)C(=O)Nc1nc(-c2ccc(Br)cc2)cs1 (stereo not given) | 94.4%
O=C1Nc2ccccc2/C1=C\c1c(-c2ccccc2)nc2ccccn12 | 39.2%
CCCCC/C=C/C(C)=C/C1CC(C)C/C=C/CCC(O)C(OC(N)=O)CCC(C)CC(O)C(C)C(=O)O1 (stereo not given) | 78.9%
N#CC(C#N)=Cc1cc2ccccc2nc1Oc1ccc(C(F)(F)F)cc1 | 67.7%
COc1cc2nc(-c3ccc(Cl)cc3)cc(OCCCN3CCCC3)c2cc1OC | 3.85% (active)
CC(=O)Nc1cccc(-c2ccc3c(c2)NC(=O)/C3=C\c2ccc[nH]2)c1 | 33%
COc1ccc(C(=O)c2nc3ccccc3n2CC(=O)c2ccc(Cl)cc2)cc1 | 23.7%
COc1cc(-c2cc(-c3ccc(N(C)C)cc3)nc(N3CCOCC3)c2C#N)cc(OC)c1OC | 29.8%
O=C(c1nc2ccccc2[nH]1)C1C(c2ccc(Br)cc2)C2CC3CCCC[C@H]3N2[C@@]12C(=O)Nc1cc(Cl)ccc12 (stereo not given in full) | 17.7%
O=S(=O)(NCCCNc1nccc(-c2c(-c3cccc(F)c3)nc3sccn23)n1)c1cccc2ccccc12 | 29.1%
c1ccc2c(-c3c[nH]c4ccccc34)c3c(cc2c1)[nH]c1ccccc13 | 63%
COc1ccc(CC(C)=C(c2ccc(OCCN3CCCCCC3)cc2)c2ccc(OCCN3CCCCCC3)cc2)cc1 | -92.5% (active)
O=C(NCCc1ccccc1)Nc1ccc2cc3ccc(NC(=O)NCCc4ccccc4)cc3nc2c1 | 86.6%
CCCCCCCC(=O)OCC/C=C/C1OC1C1OC(=O)/C=C\C=C\C(=O)N(C(C)=O)C(=O)/C=C(/C)CCC2OC2C1OC(=O)NC(C)=O (stereo not given) | 71%
COC(=O)/C=C1\S/C(=N\NC(=O)c2cc3ccc2/C=C\c2ccc(cc2)/C=C\3)N(c2ccccc2)C1=O | 69.3%
Cc1nn(-c2ccccc2)c(Oc2c(Cl)cccc2Cl)c1/C=N/N=c1\sc2ccccc2n1C | 36.4%
COC(=O)C1=C(C(=O)ON)C2C=CC1(C(Cc1ccccc1)Nc1ccccc1)O2 (stereo not given) | 57.3%
C/C(=N\NC(=O)CSc1nc2ccccc2c(=O)n1Cc1ccc(S(N)(=O)=O)cc1)c1ccc(F)cc1 | 95%
Cc1cc(C)c(S(=O)(=O)Oc2ccccc2[N+](=O)[O-])c(C)c1 | 24%

Structure (SMILES) | growth
O=C1/C=C/[C@@H](O)[C@@H]2C[C@@H](O)C[C@H]2/C=C/CCC[C@H](CCc2cccc3ccccc23)O1 | -17.9% (active)
COc1cc(-c2n/c(=C\c3c(O)[nH]c4ccc(Cl)cc34)cc3c2=Nc2ccccc2-3)ccc1F | 62.9%
O=C(CCN1CCCC1)Nc1ccc2c(NCCc3ccccc3)c3ccccc3nc2c1 | 4.47% (active)
O=C1Nc2cc(-c3cccc([N+](=O)[O-])c3)ccc2/C1=C/c1ccc[nH]1 | 80.9%
C#CCNC(=O)c1cccc2c1cc(C)n2-c1nc2c(c(NCc3ccccc3)n1)CCCC2 | 3.06% (active)
COc1ccc(-c2nc3sccn3c2/C=C/C(=O)c2ccc3c(c2)OCO3)cc1 | 78.3%
Cc1cc2nc3c4cc([N+](=O)[O-])ccc4n(CCN(C)C)c3nc2cc1C | -15.7% (active)
CC(=O)c1cc2c(N)c(C(=O)Nc3cccc4ccncc34)sc2nc1C | 93.1%
O=S(=O)(NCCNc1nccc(-c2c(-c3cccc(F)c3)nc3sccn23)n1)c1ccc(Br)cc1 | 35.1%
CN1CCN(C(=O)[C@]23CCC(C)(C)C[C@H]2C2=CC[C@@H]4[C@@]5(C)C/C(=C/c6ccncc6)C(=O)C(C)(C)[C@@H]5CC[C@@]4(C)[C@]2(C)CC3)CC1 | 75.4%
O=c1c2c(c(=O)n1O)c1c3ccc[nH]c3nc1c1nc3[nH]cccc3c12 | 68.9%
N#Cc1c(-c2ccccc2)nc2c(c(-c3ccccc3)nn2-c2ccccc2)c1-c1ccc(O)cc1 | 53.4%
CCN(CC)c1ccc(/C=N/NC(=O)CSc2nc3ccccc3c(=O)n2CCc2ccc(S(N)(=O)=O)cc2)c(O)c1 | 36%
CCOC(=O)c1cc(C(=O)c2ccc(OC)c(OC)c2)n2c1ccc1ccccc12 | 64.6%
C=C1C(=O)O[C@H]2[C@H]1CC/C(COC(=O)NCc1c[nH]c3ccc(F)cc13)=C\CC[C@@]1(C)O[C@@H]21 | -87.3% (active)
COC(=O)N[C@H]1CCc2c(Cl)c(OC)c(OC)c(OC)c2-c2ccc(SC)c(=O)cc21 | 15.1%
O=C(CCN1CCCC1)Nc1ccc2c(Nc3ccc(Br)cc3)c3ccccc3nc2c1 | 15.3%
CCOC(=O)c1cc(C(=O)c2ccc(Br)cc2)n2ccc(/C=C/c3cc[n+](CC(=O)c4ccc(OC)cc4)cc3)cc12 | 93.2%
COc1cc2oc(-c3cccc(C(=O)Nc4ccc(Cl)cc4)c3)cc(=O)c2c(O)c1OC | 55%
COc1ccc(C/C(=C(\C)c2ccc(OCCN3CCCC3)cc2)c2ccc(OCCN3CCCC3)cc2)cc1 | 80.7%
